Results on nine molecules are retold here after PubChem BioAssay (NCI).

About 83,000 compounds went through this panel and 20% of them were active in at least one assay; those are over-represented in the sample as a whole.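 Single-concentration screen, 48 h exposure, 96-well plates. Endpoint: percent growth. Below 10 = active.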 Values without a mark were called inactive. Calls of active or inactive are those of the source.

Test systems include SR leukemia; RPMI-8226 leukemia; OVCAR-8 ovarian; OVCAR-5 ovarian; OVCAR-4 ovarian; SK-OV-3 ovarian; IGROV1 ovarian; OVCAR-3 ovarian; HS 578T breast; NCI/ADR-RES ovarian; T-47D breast; BT-549 breast; SW-620 colon; MCF7 breast; HCT-116 colon; HCC-2998 colon; KM12 colon; MDA-MB-435 melanoma.
What all share (experiment): NCI-60 one-dose screen, 48 h (100 = growth as untreated, 0 = no growth, -100 = all killed)
Common to all, as to conditions: 10 µM unless noted

`CC(=O)[C@@H]1CC[C@]2(C(N)=O)CC[C@]3(C)[C@H](CC[C@@H]4[C@@]5(C)CCCNC(C)(C)[C@@H]5CC[C@]43C)[C@@H]12`: the growth with SR leukemia was 43.7%; in the experiment with RPMI-8226 leukemia, 61.7%; in the experiment with OVCAR-8 ovarian, 98%; in the experiment with OVCAR-5 ovarian, 91.5%; in the experiment with OVCAR-4 ovarian it was 84.6%; in the experiment with SK-OV-3 ovarian, 108%. In addition, the growth in the experiment with IGROV1 ovarian is 93.6%; in the experiment on OVCAR-3 ovarian it was 89.3%; in the experiment with HS 578T breast, 84.4%; in the experiment with NCI/ADR-RES ovarian it was 90.6%; with T-47D breast, 93.9%; with BT-549 breast, 87.1%. For the same molecule, the growth with SW-620 colon is 90.4%; in the experiment on MCF7 breast, 72.1%; in the experiment on HCT-116 colon it was 65.1%; in the experiment with HCC-2998 colon, 92%; in the experiment with KM12 colon, 90.5%.

On to `C=C1C(=O)O[C@H]2[C@H]1CC/C(CNC(=O)c1cccc3ccccc13)=C\CC[C@@]1(C)O[C@@H]21`, for which the growth in the experiment on SR leukemia was 16.5%; with RPMI-8226 leukemia it was 2.93% (active); with OVCAR-8 ovarian, 43.5%; in the experiment on OVCAR-5 ovarian it was 68.8%; with OVCAR-4 ovarian, 63.2%; in the experiment on SK-OV-3 ovarian, 110%. Further, the growth was 31.3% in the experiment with IGROV1 ovarian; 24.8% in the experiment on OVCAR-3 ovarian; 69.9% in the experiment with HS 578T breast; 80.9% in the experiment on NCI/ADR-RES ovarian; 46% with T-47D breast; 40.2% in the experiment with MDA-MB-435 melanoma. In addition, the growth with SW-620 colon is 16.5%; in the experiment on MCF7 breast, 24.4%; in the experiment on HCT-116 colon, -21.6% (active); in the experiment with HCC-2998 colon it was 88%; in the experiment on KM12 colon it was 83.2%.

On to `COc1cc(C=O)ccc1OC1OC(COC(C)=O)C(OC(C)=O)C(OC(C)=O)C1OC(C)=O` (stereo not drawn), for which the growth is 60.7% in the experiment with SR leukemia; 92.1% in the experiment on RPMI-8226 leukemia; 102% with OVCAR-8 ovarian; 103% in the experiment with OVCAR-5 ovarian; 103% with OVCAR-4 ovarian; 103% in the experiment with SK-OV-3 ovarian. Besides, the growth in the experiment with IGROV1 ovarian is 113%; with OVCAR-3 ovarian, 104%; with HS 578T breast, 104%; with NCI/ADR-RES ovarian, 103%; in the experiment on T-47D breast, 92.4%; with BT-549 breast it was 102%. Besides, the growth in the experiment on SW-620 colon was 99.7%; with MCF7 breast it was 97.3%; with HCT-116 colon it was 100%; in the experiment with HCC-2998 colon, 108%; with KM12 colon, 103%.

Take `NS(=O)(=O)c1ccc(CCn2c(SCC(=O)c3ccc(Cl)cc3)nc3ccccc3c2=O)cc1`: the growth was 100% in the experiment with SR leukemia; 107% in the experiment on RPMI-8226 leukemia; 107% with OVCAR-8 ovarian; 108% in the experiment with OVCAR-5 ovarian; 103% with OVCAR-4 ovarian; 107% with SK-OV-3 ovarian. The growth is 107% in the experiment with IGROV1 ovarian; 109% in the experiment on OVCAR-3 ovarian; 101% in the experiment on HS 578T breast; 98.6% in the experiment on NCI/ADR-RES ovarian; 95.3% in the experiment on T-47D breast; 102% with MDA-MB-435 melanoma. The growth in the experiment on SW-620 colon is 103%; with MCF7 breast, 91.8%; in the experiment on HCT-116 colon, 97%; with HCC-2998 colon, 87.7%; with KM12 colon it was 102%.

Regarding `COc1cc2c(c(OC)c1OC)-c1ccc(NNC(=S)N(Cc3cccc(C[N+](Cc4cccc(CNC56CC7CC(CC(C7)C5)C6)c4)(Cc4cccc(CNC56CC7CC(CC(C7)C5)C6)c4)Cc4cccc(CN(C(=S)NNc5ccc6c(cc5=O)[C@@H](NC(C)=O)CCc5cc(OC)c(OC)c(OC)c5-6)C56CC7CC(CC(C7)C5)C6)c4)c3)C34CC5CC(CC(C5)C3)C4)c(=O)cc1[C@@H](NC(C)=O)CC2` (stereo partly drawn), the growth with SR leukemia is -49.9% (active); in the experiment on RPMI-8226 leukemia it was -46.6% (active); in the experiment on OVCAR-8 ovarian it was 16.1%; in the experiment with OVCAR-5 ovarian, 37%; with OVCAR-4 ovarian it was 29.3%; with SK-OV-3 ovarian it was 37%. For the same molecule, the growth was 10.6% in the experiment with IGROV1 ovarian; 20.7% with OVCAR-3 ovarian; 7.62% (active) in the experiment with HS 578T breast; 76.3% in the experiment on NCI/ADR-RES ovarian; 51.8% with T-47D breast; -9.46% (active) in the experiment with MDA-MB-435 melanoma. The growth in the experiment on SW-620 colon was 3.6% (active); in the experiment with MCF7 breast it was -24.6% (active); with HCT-116 colon it was -54.6% (active); with HCC-2998 colon, -58.4% (active); in the experiment on KM12 colon, 4.25% (active).

Consider `CCNC(=O)Oc1ccc(/C(=C(\C)c2ccccc2)c2ccc(OCCN3CCCCC3)cc2)cc1`, for which the growth was 4.98% (active) in the experiment with SR leukemia; 38.7% in the experiment with RPMI-8226 leukemia; 84.8% with OVCAR-5 ovarian; 65.5% with OVCAR-4 ovarian; 53.6% in the experiment with SK-OV-3 ovarian; 79.9% in the experiment on IGROV1 ovarian. Besides, the growth in the experiment on OVCAR-3 ovarian is 69.4%; in the experiment on HS 578T breast, 57.5%; with NCI/ADR-RES ovarian, 66.8%; in the experiment with T-47D breast it was 24.1%; in the experiment on BT-549 breast, 65.2%; with MDA-MB-435 melanoma, 65.5%. The growth was 59.1% with SW-620 colon; 25.8% in the experiment on MCF7 breast; 40.5% in the experiment with HCT-116 colon; 84.9% in the experiment with HCC-2998 colon; 50.8% in the experiment on KM12 colon.

Consider `COc1ccc(/C=C/c2nc(Nc3ccc(Cl)cc3)c3ccccc3n2)cc1`, for which the growth in the experiment on SR leukemia is -3.22% (active); with RPMI-8226 leukemia, 52.9%; with OVCAR-5 ovarian, 73.2%; in the experiment on OVCAR-4 ovarian, 60.2%; in the experiment with SK-OV-3 ovarian, 83.6%; in the experiment with IGROV1 ovarian, 75.9%. Besides, the growth in the experiment on OVCAR-3 ovarian is 67.2%; in the experiment on HS 578T breast, 70.5%; in the experiment on NCI/ADR-RES ovarian, 65.7%; in the experiment with T-47D breast it was 49.9%; in the experiment with BT-549 breast, 93.4%; with MDA-MB-435 melanoma, 55.3%. In addition, the growth was 48.7% in the experiment with SW-620 colon; 44% in the experiment with MCF7 breast; 36.1% in the experiment on HCT-116 colon; 63.9% in the experiment with HCC-2998 colon; 48% with KM12 colon.

With `Cn1nc(CC#N)c2c(=N)n(N)cnc21`, the growth in the experiment with SR leukemia was 93.4%; with RPMI-8226 leukemia, 117%; with OVCAR-5 ovarian it was 93.5%; with OVCAR-4 ovarian, 114%; in the experiment on SK-OV-3 ovarian, 99.8%; with IGROV1 ovarian, 103%. For the same molecule, the growth in the experiment with OVCAR-3 ovarian is 112%; in the experiment with HS 578T breast, 114%; with NCI/ADR-RES ovarian, 113%; with T-47D breast it was 105%; with BT-549 breast, 122%; in the experiment on MDA-MB-435 melanoma it was 107%. Besides, the growth in the experiment on SW-620 colon was 104%; in the experiment on MCF7 breast it was 100%; in the experiment with HCT-116 colon, 119%; in the experiment on HCC-2998 colon, 120%; in the experiment on KM12 colon, 102%.

For the molecule `O=C(/C(=C\c1ccc([N+](=O)[O-])cc1)S(=O)Cc1ccc(F)cc1)c1ccc(F)cc1` (stereo not drawn), the growth in the experiment with SR leukemia is 8.47% (active); in the experiment on RPMI-8226 leukemia, -37.6% (active); in the experiment with OVCAR-5 ovarian it was 40.4%; in the experiment on OVCAR-4 ovarian it was 45%; with SK-OV-3 ovarian it was 103%; in the experiment with IGROV1 ovarian, -19.1% (active). Further, the growth with OVCAR-3 ovarian is 18.1%; in the experiment with HS 578T breast it was 40.9%; in the experiment on NCI/ADR-RES ovarian, 20.7%; in the experiment on T-47D breast, 10.3%; in the experiment with BT-549 breast, 74.6%; in the experiment on MDA-MB-435 melanoma it was 53.7%. In addition, the growth in the experiment with SW-620 colon was -33.5% (active); in the experiment with MCF7 breast, 16.4%; with HCT-116 colon, -20.5% (active); in the experiment with HCC-2998 colon, 45.9%; with KM12 colon, 43.4%.
